PubChem BioAssay (Tox21)
“And” between values parts separate entries of the source, which are not always exact repeats. Equal values may be shown once. Inconclusive results are not listed. The source made the active and inactive calls. Calls come from the whole dose curve; as a rule, active = well fitted curve in the direction sought with a large enough effect in the repeat runs; inconclusive = weak or mixed curves; inactive = no such curve, though single readings can be large; an effect the other way counts as inactive or inconclusive.

Legend:
[1] = qHTS RealTime-Glo MT Cell Viability Assay in HepG2 cells - 40 hour (AID 1224870); note: nearly all actives have a fitted effect of over 50% in size
Outline: (§1)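 HepG2 cells mixed with RealTime-Glo MT reagents (NanoLuc plus cell-permeant prosubstrate) were seeded at 600 cells/well, incubated 5 h at 37 C/5% CO2, then pinned with compounds in DMSO; nonlytic luminescence tracked viability during 40 h treatment.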

[2] = A CellTox Green Cytotoxicity Assay to monitor cytotoxicity in HEK293 cells - 40 hour (AID 1224871); note: nearly all actives have a fitted effect of over 45% in size
Outline: (§2)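 Fluorescence from a DNA-binding dye excluded by viable cells was measured repeatedly in the same HEK293 wells (600 cells/well) during continuous compound exposure at 37 C. Each assay gives one read point: 0, 8, 16, 24, 32 or 40 h.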

[3] = qHTS RealTime-Glo MT Cell Viability Assay in HEK293 cells - 16 hour (AID 1224872); note: top concentration of the series differs between compounds; nearly all actives have a fitted effect of over 50% in size
Outline: (§3)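 Assay medium contained NanoLuc luciferase plus cell-permeant prosubstrate, added with HEK293 cells at 600 cells/well. After 5 h at 37 C/5% CO2 compounds were added; plates stayed at 37 C for 40 h with serial luminescence reads.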

[4] = qHTS RealTime-Glo MT Cell Viability Assay in HepG2 cells - 8 hour (AID 1224873); note: nearly all actives have a fitted effect of over 55% in size
Outline: as §1

[5] = qHTS RealTime-Glo MT Cell Viability Assay in HEK293 cells - 40 hour (AID 1224874); details: RealTime-Glo luminescence; max response: active compounds read low; note: nearly all actives have a fitted effect of over 50% in size
Outline: (§4)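 Luminescence, which tracks viable cell number through reduction of the prosubstrate to a NanoLuc substrate, was read over continuous 37 C culture. Cells (600/well) were premixed with reagent and rested 5 h before 23 nL of compound in DMSO was pinned.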

[6] = A CellTox Green Cytotoxicity Assay to monitor cytotoxicity in HEK293 cells - 24 hour (AID 1224875); note: series mostly up to about 77 µM; nearly all actives have a fitted effect of over 45% in size
Outline: as §2

[7] = A CellTox Green Cytotoxicity Assay to monitor cytotoxicity in HepG2 cells - 16 hour (AID 1224876); note: nearly all actives have a fitted effect of over 45% in size
Outline: (§5)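 Real-time cytotoxicity: fluorescence of a cell-impermeant cyanine dye binding DNA of dead HepG2 cells, measured repeatedly (0–40 h) during compound exposure at 37 C. Cells seeded 600/well with reagent, dosed after 5 h.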

[8] = qHTS RealTime-Glo MT Cell Viability Assay in HepG2 cells - 32 hour (AID 1224877); note: nearly all actives have a fitted effect of over 55% in size
Outline: (§6)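 qHTS, HepG2, 600 cells/well, RealTime-Glo (NanoLuc + prosubstrate) added with cells; 5 h preincubation; DMSO compound addition; 37 C; luminescence at 0/8/16/24/32/40 h.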

[9] = A CellTox Green Cytotoxicity Assay to monitor cytotoxicity in HepG2 cells - 24 hour (AID 1224878); note: nearly all actives have a fitted effect of over 45% in size
Outline: as §5

[10] = A CellTox Green Cytotoxicity Assay to monitor cytotoxicity in HepG2 cells - 40 hour (AID 1224879); note: nearly all actives have a fitted effect of over 40% in size
Outline: as §5

[11] = qHTS RealTime-Glo MT Cell Viability Assay in HEK293 cells - 0 hour (AID 1224880)
Outline: as §4

[12] = A CellTox Green Cytotoxicity Assay to monitor cytotoxicity in HEK293 cells - 32 hour (AID 1224881); note: nearly all actives have a fitted effect of over 40% in size
Outline: as §2

[13] = A CellTox Green Cytotoxicity Assay to monitor cytotoxicity in HepG2 cells - 0 hour (AID 1224882); note: nearly all actives have a fitted effect of over 35% in size
Outline: as §5

[14] = A CellTox Green Cytotoxicity Assay to monitor cytotoxicity in HepG2 cells - 32 hour (AID 1224883); note: nearly all actives have a fitted effect of over 50% in size
Outline: as §5

[15] = qHTS RealTime-Glo MT Cell Viability Assay in HepG2 cells - 16 hour (AID 1224885); note: nearly all actives have a fitted effect of over 50% in size
Outline: as §6

[16] = qHTS RealTime-Glo MT Cell Viability Assay in HEK293 cells - 24 hour (AID 1224886)
Outline: as §3

[17] = qHTS RealTime-Glo MT Cell Viability Assay in HEK293 cells - 8 hour (AID 1224887)
Outline: as §4

[18] = A CellTox Green Cytotoxicity Assay to monitor cytotoxicity in HEK293 cells - 16 hour (AID 1224888); note: nearly all actives have a fitted effect of over 35% in size
Outline: as §2

[19] = qHTS RealTime-Glo MT Cell Viability Assay in HepG2 cells - 0 hour (AID 1224889); note: nearly all actives have a fitted effect of over 50% in size
Outline: as §6

[20] = A CellTox Green Cytotoxicity Assay to monitor cytotoxicity in HEK293 cells - 8 hour (AID 1224884); note: nearly all actives have a fitted effect of over 35% in size
Outline: as §2
% is set by controls: 0 for no effect and ±100 for the full control effect.

CN(C)C(=O)Nc1cccc(C(F)(F)F)c1
inactive: outcome [1] | Potency [2] | outcome [3] | outcome [4] | max response [5] -22.8% and -6.94% | Potency [6] | Potency [7] | outcome [8] | Potency [9] | Potency [10] | outcome [11] | Potency [12] | Potency [13] | Potency [14] | outcome [15] | outcome [16] | outcome [17] | Potency [18] | outcome [19]

C/C=C/c1ccc2c(c1)OCO2
inactive: outcome [1] | Potency [2] | outcome [3] | outcome [4] | max response [5] -5.98% and -4.01% | Potency [6] | Potency [7] | outcome [8] | Potency [9] | Potency [10] | outcome [11] | Potency [12] | Potency [13] | Potency [14] | Potency [20] | outcome [16] | outcome [17] | outcome [19]

CCOc1ccc(N)cc1
inactive: outcome [1] | Potency [2] | outcome [3] | outcome [4] | max response [5] 2.16% and -1.88% | Potency [6] | Potency [7] | outcome [8] | Potency [9] | Potency [10] | outcome [11] | Potency [12] | Potency [13] | Potency [14] | Potency [20] | outcome [15] | outcome [16] | outcome [17] | outcome [19]

CNC(=O)O/N=C/C(C)(C)SC
inactive: outcome [1] | Potency [2] | outcome [3] | outcome [4] | max response [5] 6.31% and 4.21% | Potency [6] | Potency [7] | outcome [8] | Potency [9] | Potency [10] | outcome [11] | Potency [12] | Potency [13] | Potency [14] | Potency [20] | outcome [16] | outcome [17] | outcome [19]

O=C/C=C/c1ccccc1
inactive: outcome [1] | Potency [2] | outcome [3] | outcome [4] | max response [5] -0.971% and 11.8% and 2.22% | Potency [6] | Potency [7] | outcome [8] | Potency [9] | Potency [10] | outcome [11] | Potency [12] | Potency [13] | Potency [14] | Potency [20] | outcome [16] | outcome [17] | outcome [19]

CCNc1nc(Cl)nc(NC(C)C)n1
inactive: outcome [1] | Potency [2] | outcome [3] | outcome [4] | max response [5] 2.47% and -5.57% | Potency [6] | Potency [7] | outcome [8] | Potency [9] | Potency [10] | outcome [11] | Potency [12] | Potency [13] | Potency [14] | Potency [20] | outcome [15] | outcome [16] | outcome [17] | outcome [19]

C=C(C)C(=O)OCC(CC)CCCC (centres undefined)
inactive: outcome [1] | Potency [2] | outcome [3] | outcome [4] | max response [5] 1.51% | Potency [6] | Potency [7] | outcome [8] | Potency [9] | Potency [10] | outcome [11] | Potency [12] | Potency [13] | Potency [14] | Potency [20] | outcome [15] | outcome [16] | outcome [17] | Potency [18] | outcome [19]

FC(F)(F)c1ccc(Cl)cc1
inactive: outcome [1] | Potency [2] | outcome [3] | outcome [4] | max response [5] 3.01% and 8.11% | Potency [6] | Potency [7] | outcome [8] | Potency [9] | Potency [10] | outcome [11] | Potency [12] | Potency [13] | Potency [14] | Potency [20] | outcome [15] | outcome [16] | outcome [17] | Potency [18] | outcome [19]

O=P1(NCCCl)OCCCN1CCCl (centres undefined)
inactive: outcome [1] | Potency [2] | outcome [3] | outcome [4] | max response [5] 0.555% and 9.01% and 5.36% | Potency [6] | Potency [7] | outcome [8] | Potency [9] | Potency [10] | outcome [11] | Potency [12] | Potency [13] | Potency [14] | Potency [20] | outcome [15] | outcome [16] | outcome [17] | Potency [18] | outcome [19]

Cl/C=C/Cl
inactive: outcome [1] | Potency [2] | outcome [3] | outcome [4] | max response [5] -5.85% and -1.58% and 0.395% | Potency [6] | Potency [7] | outcome [8] | Potency [9] | outcome [11] | Potency [12] | Potency [13] | Potency [14] | Potency [20] | outcome [15] | outcome [16] | outcome [17] | Potency [18] | outcome [19]

CCCOC(=O)c1ccccc1C(=O)OCCC
inactive: outcome [1] | Potency [2] | outcome [3] | outcome [4] | max response [5] 0.157% and 0.878% | Potency [6] | Potency [7] | outcome [8] | Potency [9] | Potency [10] | outcome [11] | Potency [12] | Potency [13] | Potency [14] | Potency [20] | outcome [15] | outcome [16] | outcome [17] | Potency [18] | outcome [19]

CN1C(=O)CCS(=O)(=O)C1c1ccc(Cl)cc1 (centres undefined)
inactive: outcome [1] | Potency [2] | outcome [3] | outcome [4] | max response [5] 4.07% and -0.966% | Potency [6] | Potency [7] | outcome [8] | Potency [9] | Potency [10] | outcome [11] | Potency [12] | Potency [13] | Potency [14] | outcome [15] | outcome [16] | outcome [17] | Potency [18] | outcome [19]
